# From the supplement of paper PMC8728848
# Many of the other results were omitted from the sample, so the strongest signals are more common in it than they were.
# Legend:
# Assay in all cases: glycan array binding signal (z-score within array); higher = stronger binding
# Conditions in all cases: glycan notation: IUPAC condensed, linker removed
# [1] = molecular target: Fuc(a1-2)Gal(b1-3)GalNAc(b1-3)Gal
# Summary of the method: (§1)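 Columns mapping to the same glycan were averaged after glycan names were converted to IUPAC-condensed notation. The data come from 3228 arrays in the Consortium for Functional Glycomics database, limited to those with an available protein sequence. Binding is reported as a within-array Z-score averaged across arrays of one protein sequence and across linkers.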
# [2] = molecular target: Fuc(a1-2)Gal(b1-4)GlcNAc(b1-3)Gal(b1-4)GlcNAc
# Summary of the method: as §1
# [3] = molecular target: Fuc(a1-2)Gal(b1-4)GlcNAc(b1-3)Gal(b1-4)GlcNAc(b1-3)Gal(b1-4)GlcNAc
# Summary of the method: as §1
# [4] = molecular target: Fuc(a1-2)Gal(b1-4)[Fuc(a1-3)]GlcNAc(b1-3)Gal(b1-4)[Fuc(a1-3)]GlcNAc(b1-3)Gal(b1-4)[Fuc(a1-3)]GlcNAc
# Summary of the method: as §1
# [5] = molecular target: Fuc(a1-2)[Gal(a1-3)]Gal(b1-4)Glc
# Summary of the method: as §1
# [6] = molecular target: Fuc(a1-2)[Gal(a1-3)]Gal(b1-4)[Fuc(a1-3)]GlcNAc
# Summary of the method: as §1
# [7] = molecular target: Fuc(a1-2)[GalNAc(a1-3)]Gal(b1-4)GlcNAc
# Summary of the method: as §1
# [8] = molecular target: Fuc(a1-2)[GalNAc(a1-3)]Gal(b1-4)[Fuc(a1-3)]GlcNAc
# Summary of the method: as §1
# Gal(b1-2)Gal = molecular target: Gal(b1-2)Gal
# Summary of the method: as §1
# [9] = molecular target: Gal(b1-3)GalNAc(b1-4)Gal(b1-4)Glc
# Summary of the method: as §1
# Gal(b1-4)Glc6S = molecular target: Gal(b1-4)Glc6S
# Summary of the method: as §1
# Gal3S6S(b1-4)GlcNAc6S = molecular target: Gal3S6S(b1-4)GlcNAc6S
# Summary of the method: as §1
# Gal6S(b1-4)GlcNAc = molecular target: Gal6S(b1-4)GlcNAc
# Summary of the method: as §1
# [10] = molecular target: GlcNAc(b1-3)Gal(b1-4)GlcNAc
# Summary of the method: as §1
# [11] = molecular target: GlcNAc(b1-4)[GlcNAc(b1-6)]GalNAc
# Summary of the method: as §1
# [12] = molecular target: Man(a1-2)Man(a1-2)Man(a1-3)Man
# Summary of the method: as §1
# [13] = molecular target: Neu5Ac(a2-3)Gal(b1-3)GalNAc(b1-3)Gal(a1-4)Gal(b1-4)Glc
# Summary of the method: as §1
# [14] = molecular target: Neu5Ac(a2-3)Gal(b1-3)GalNAc6S
# Summary of the method: as §1
# [15] = molecular target: Neu5Ac(a2-3)GalNAc(b1-4)GlcNAc
# Summary of the method: as §1
# [16] = molecular target: Neu5Ac(a2-6)Gal(b1-4)GlcNAc
# Summary of the method: as §1
# [17] = molecular target: Neu5Ac(a2-6)Gal(b1-4)GlcNAc(b1-3)Gal(b1-4)[Fuc(a1-3)]GlcNAc(b1-3)Gal(b1-4)[Fuc(a1-3)]GlcNAc
# Summary of the method: as §1
# [18] = molecular target: Neu5Ac9Ac(a2-6)Gal(b1-4)GlcNAc
# Summary of the method: as §1
# [19] = molecular target: Fuc(a1-2)[GalNAc(b1-3)]Gal
# Summary of the method: as §1
# [20] = molecular target: Fuc(a1-3)[Gal3S(b1-4)]GlcNAc6S
# Summary of the method: as §1
# Gal(a1-3)Gal(b1-4)Glc = molecular target: Gal(a1-3)Gal(b1-4)Glc
# Summary of the method: as §1
# [21] = molecular target: Gal(a1-3)Gal(b1-4)[Fuc(a1-3)]GlcNAc
# Summary of the method: as §1
# [22] = molecular target: Gal(b1-3)[GlcNAc(b1-6)]GalNAc
# Summary of the method: as §1
# [23] = molecular target: Gal(b1-4)GlcNAc(b1-3)Gal(b1-4)GlcNAc
# Summary of the method: as §1
# [24] = molecular target: Gal3S(b1-4)[Fuc(a1-3)]Glc
# Summary of the method: as §1
# Gal3S4S(b1-4)GlcNAc = molecular target: Gal3S4S(b1-4)GlcNAc
# Summary of the method: as §1
# Gal6S(b1-4)GlcNAc6S = molecular target: Gal6S(b1-4)GlcNAc6S
# Summary of the method: as §1
# Man(a1-3)[Man(a1-6)]Man = molecular target: Man(a1-3)[Man(a1-6)]Man
# Summary of the method: as §1
# [25] = molecular target: Man(a1-3)[Man(a1-6)]Man(b1-4)GlcNAc(b1-4)GlcNAc
# Summary of the method: as §1
# [26] = molecular target: Neu5Ac(a2-3)Gal(b1-3)GlcNAc6S
# Summary of the method: as §1
# [27] = molecular target: Neu5Ac(a2-3)Gal(b1-4)GlcNAc6S
# Summary of the method: as §1
# [28] = molecular target: Neu5Ac(b2-6)Gal(b1-4)GlcNAc
# Summary of the method: as §1
# [29] = molecular target: Neu5Gc(a2-3)Gal(b1-4)[Fuc(a1-3)]GlcNAc
# Summary of the method: as §1
# [30] = molecular target: Neu5Gc(a2-6)Gal(b1-4)GlcNAc
# Summary of the method: as §1
# [31] = molecular target: Fuc(a1-2)Gal(b1-4)[Fuc(a1-3)]GalNAc(b1-3)Gal(b1-4)[Fuc(a1-3)]GlcNAc
# Summary of the method: as §1
# [32] = molecular target: Fuc(a1-3)[GalNAc(b1-4)]Gal(b1-4)GlcNAc
# Summary of the method: as §1
# [33] = molecular target: Gal(b1-3)[GlcNAc(b1-6)]GlcNAc
# Summary of the method: as §1
# [34] = molecular target: Gal(b1-4)GlcNAc(b1-3)Gal(b1-4)[Fuc(a1-3)]GlcNAc(b1-3)Gal(b1-4)[Fuc(a1-3)]GlcNAc
# Summary of the method: as §1
# GalNAc(b1-4)GlcNAc = molecular target: GalNAc(b1-4)GlcNAc
# Summary of the method: as §1
# [35] = molecular target: GlcNAc(a1-3)Gal(b1-4)GlcNAc
# Summary of the method: as §1
# [36] = molecular target: GlcNAc(b1-3)Gal(b1-3)GalNAc
# Summary of the method: as §1
# [37] = molecular target: GlcNAc(b1-4)GlcNAc(b1-4)GlcNAc(b1-4)GlcNAc(b1-4)GlcNAc
# Summary of the method: as §1
# [38] = molecular target: GlcNAc(b1-4)GlcNAc(b1-4)GlcNAc(b1-4)GlcNAc(b1-4)GlcNAc(b1-4)GlcNAc
# Summary of the method: as §1
# [39] = molecular target: Neu5Ac(a2-3)Gal(b1-3)[Neu5Ac(a2-3)Gal(b1-4)]GlcNAc
# Summary of the method: as §1
# Neu5Ac(a2-3)Gal(b1-4)Glc = molecular target: Neu5Ac(a2-3)Gal(b1-4)Glc
# Summary of the method: as §1
# [40] = molecular target: Neu5Ac(a2-3)Gal(b1-4)GlcNAc(b1-3)Gal(b1-4)GlcNAc
# Summary of the method: as §1
# [41] = molecular target: Neu5Ac(a2-3)Gal(b1-4)GlcNAc(b1-3)Gal(b1-4)GlcNAc(b1-3)Gal(b1-4)GlcNAc
# Summary of the method: as §1
# [42] = molecular target: Neu5Ac(a2-8)Neu5Ac(a2-8)Neu5Ac(a2-8)Neu5Ac(a2-3)[GalNAc(b1-4)]Gal(b1-4)Glc
# Summary of the method: as §1
# [43] = molecular target: Neu5Gc(a2-3)Gal(b1-4)GlcNAc
# Summary of the method: as §1
binder,measurement,setting,value
"CLEC-6 (Homo sapiens), Q8WXI8 (protein) MGLEKPQSKLEGGMHPQLIPSVIAVVFILLLSVCFIASCLVTHHNFSRCKRGTGVHKLEHHAKLKCIKEKSELKSAEGSTWNCCPIDWRAFQSNCYFPLTDNKTWAESERNCSGMGAHLMTISTEAEQNFIIQFLDRRLSYFLGLRDENAKGQWRWVDQTPFNPRRVFWHKNEPDNSQGENCVVLVYNQDKWAWNDVPCNFEASRICKIPGTTLN",glycan array binding signal (z-score),[1],6.22
same,glycan array binding signal (z-score),[2],-0.176
same,glycan array binding signal (z-score),[3],-0.295
same,glycan array binding signal (z-score),[4],0.12
same,glycan array binding signal (z-score),[5],-0.282
same,glycan array binding signal (z-score),[6],-0.276
same,glycan array binding signal (z-score),[7],-0.239
same,glycan array binding signal (z-score),[8],-0.102
same,glycan array binding signal (z-score),Gal(b1-2)Gal,-0.038
same,glycan array binding signal (z-score),[9],-0.328
same,glycan array binding signal (z-score),Gal(b1-4)Glc6S,-0.263
same,glycan array binding signal (z-score),Gal3S6S(b1-4)GlcNAc6S,6.21
same,glycan array binding signal (z-score),Gal6S(b1-4)GlcNAc,-0.239
same,glycan array binding signal (z-score),[10],-0.077
same,glycan array binding signal (z-score),[11],-0.138
same,glycan array binding signal (z-score),[12],1.94
same,glycan array binding signal (z-score),[13],-0.144
same,glycan array binding signal (z-score),[14],-0.077
same,glycan array binding signal (z-score),[15],-0.104
same,glycan array binding signal (z-score),[16],-0.221
same,glycan array binding signal (z-score),[17],1.59
same,glycan array binding signal (z-score),[18],-0.166
"Mcg Light Chain Dimer (Homo sapiens), Q6PIK1 (protein) MAGFPLLLTLLTHCAGSWGQSLLTQPPSVSGTPGQRVTISCSGSSSNIGINYVYWYQQIPGTAPKLLISTNDQRPSGVPDRFSGSKSGTSASLAIGGLRSEDEAHYYCAAWDDSMSGPGYAFGTGTKVTVLRQPKANPTVTLFPPSSEELQANKATLVCLISDFYPGAVTVAWKADGSPVKAGVETTKPSKQSNNKYAASSYLSLTPEQWKSHRSYSCQVTHEGSTVEKTVAPTECS",glycan array binding signal (z-score),[1],-0.611
same,glycan array binding signal (z-score),[5],-1.02
same,glycan array binding signal (z-score),[19],0.344
same,glycan array binding signal (z-score),[20],4.13
same,glycan array binding signal (z-score),Gal(a1-3)Gal(b1-4)Glc,-1.04
same,glycan array binding signal (z-score),[21],0.315
same,glycan array binding signal (z-score),[22],-0.568
same,glycan array binding signal (z-score),Gal(b1-4)Glc6S,0.905
same,glycan array binding signal (z-score),[23],-0.321
same,glycan array binding signal (z-score),[24],-0.54
same,glycan array binding signal (z-score),Gal3S4S(b1-4)GlcNAc,3.63
same,glycan array binding signal (z-score),Gal3S6S(b1-4)GlcNAc6S,5.67
same,glycan array binding signal (z-score),Gal6S(b1-4)GlcNAc6S,0.505
same,glycan array binding signal (z-score),Man(a1-3)[Man(a1-6)]Man,-1.04
same,glycan array binding signal (z-score),[25],-0.305
same,glycan array binding signal (z-score),[14],2.88
same,glycan array binding signal (z-score),[26],1.73
same,glycan array binding signal (z-score),[27],2.96
same,glycan array binding signal (z-score),[28],-0.955
same,glycan array binding signal (z-score),[29],1.2
same,glycan array binding signal (z-score),[30],0.325
chitinase 3-like protein 2 (Homo sapiens) (protein) YKLVCYFTQWSQDRQEPGKFTPENIDPFLCSHLIYSFASIENNKVIIKDKSEVMLYQTINSLKTKNPKLKILLSIGGYLFGSKGFHPMVDSSTSRLEFINSIILFLRNHNFDGLDVSWIYPDQKENTHFTVLIHELAEAFQKDFTKSTKERLLLTAGVSAGRQMIDNSYQVEKLAKDLDFINLLSFDFHGSWEKPLITGHNSPLSKGWQDRGPSSYYNVEYAVGYWIHKGMPSEKVVMGIPTYGHSFTLASAETTVGAPASGPGAAGPITESSGFLAYYEICQFLKGAKITRLQDQQVPYAVKGNQWVGYDDVKSMETKVQFLKNLNLGGAMIWSIDMDDFTGKSCNQGPYPLVQAVKRSLGSL,glycan array binding signal (z-score),[1],-0.164
same,glycan array binding signal (z-score),[31],-0.22
same,glycan array binding signal (z-score),[32],-0.196
same,glycan array binding signal (z-score),[33],-0.209
same,glycan array binding signal (z-score),[34],-0.183
same,glycan array binding signal (z-score),GalNAc(b1-4)GlcNAc,2.63
same,glycan array binding signal (z-score),[35],-0.271
same,glycan array binding signal (z-score),[36],-0.22
same,glycan array binding signal (z-score),[37],7.67
same,glycan array binding signal (z-score),[38],9.06
same,glycan array binding signal (z-score),[39],-0.116
same,glycan array binding signal (z-score),Neu5Ac(a2-3)Gal(b1-4)Glc,-0.233
same,glycan array binding signal (z-score),[40],-0.269
same,glycan array binding signal (z-score),[41],-0.127
same,glycan array binding signal (z-score),[42],1.51
same,glycan array binding signal (z-score),[43],0.093
